Our source for the growth activity, negative = inhibition values is PubChem BioAssay AID1259249 (Broad Institute, 2017).

Several values for one entry are separate records, joined by “and”; a condition that tells them apart may be missing. Equal entries are not always repeated. In all, about 86,000 compounds went through this assay and about 220 (0.26%) were called active.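 The calls were made as follows: active = mean growth activity at or below -80% and every replicate also at or below -80%; inconclusive = mean at or below -80% but some replicate above -80%; inactive = mean growth activity above -80%.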 The sample as a whole holds a higher share of actives than the screen did.

The nature of this assay: C. difficile growth inhibitors, primary screen, HTS (AID 1259249).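 Also: 0% = DMSO wells and -100% = levofloxacin 16 µg/mL wells.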 The following applies: Clostridium difficile clinical isolate growth, OD600, 24 h; stronger effect = lower value; screened at 16 µg/mL (by protocol).
As to `CO[C@H]1CN(C)C(=O)c2ccc(NC(=O)c3cnccn3)cc2OC[C@H](C)N(C)C[C@@H]1C`, the growth activity, negative = inhibition is 4.99% (inactive).
Take `COc1cccc(NC(=O)N(C)C[C@H]2Oc3cc(/C=C/c4ccccc4)ccc3S(=O)(=O)N([C@H](C)CO)C[C@@H]2C)c1`: the growth activity, negative = inhibition is 5.84% (inactive).
The same measure for `CCCNC(=O)C[C@H]1CC[C@H]2[C@@H](COC[C@@H](O)CN2C(=O)Nc2ccc(Cl)c(Cl)c2)O1`: -102% (active) and -6.65% (inactive); for `COc1ccccc1NC(=O)N1C[C@@H]2[C@H](c3ccccc31)[C@H](CO)N2CC1CCOCC1`: 8.14% (inactive).
In the case of `CCCC(=O)Nc1ccc2c(c1)OC[C@H](C)N(Cc1ccc(F)cc1)C[C@H](C)[C@H](OC)CN(C)C2=O`, the growth activity, negative = inhibition was -2.55% (inactive).
The same measure for `O=C(C[C@@H]1CC[C@H]2[C@@H](COC[C@@H](O)CN2C(=O)Nc2ccc(Cl)cc2)O1)NC1Cc2ccccc2C1`: 2% (inactive) and 46.4% (inactive).
Under `O=C(C[C@H]1CC[C@@H]2[C@H](COC[C@@H](O)CN2C(=O)Nc2ccc(Cl)cc2)O1)NC1Cc2ccccc2C1` stands -5.66% (inactive) and -5.56% (inactive); under `CCCNC(=O)C[C@@H]1CC[C@H]2[C@@H](COC[C@H](O)CN2C(=O)Nc2ccc(Cl)c(Cl)c2)O1`, -57.2% (inactive) and -25.4% (inactive); under `O=C(C[C@H]1CC[C@H]2[C@@H](COC[C@@H](O)CN2C(=O)Nc2ccc(C(F)(F)F)cc2)O1)NC1Cc2ccccc2C1`, -97.2% (active) and 27.2% (inactive).
As to `COc1ccc(S(=O)(=O)N2CC[C@@H]3[C@H](CO)Nc4ccc(C#Cc5cccc(OC)c5)cc4[C@@H]32)cc1`, the growth activity, negative = inhibition is 47.9% (inactive).
Under `COc1cccc(S(=O)(=O)N(C)C[C@@H]2Oc3ncc(-c4cccc(C(=O)N(C)C)c4)cc3C(=O)N([C@H](C)CO)C[C@H]2C)c1` stands -3.2% (inactive); under `CCCC(=O)Nc1ccc2c(c1)OC[C@H](C)N(C(=O)CC)C[C@H](C)[C@@H](OC)CN(C)C2=O`, -5.26% (inactive).
The same measure for `N#Cc1ccc(-c2ccc(C3[C@H]4CNC[C@@H]3N4S(=O)(=O)c3ccccc3F)cc2)cc1` (some centres not stated): 29.2% (inactive); for `CCO[C@H]1OC(C(=O)N2CCCCCCC2)=C[C@@H](c2ccc(C(F)(F)F)cc2)[C@@H]1CCCO`: 9.8% (inactive).
With `CCCNC(=O)C[C@H]1CC[C@H]2[C@@H](COC[C@H](O)CN2C(=O)CC)O1`, the growth activity, negative = inhibition was 7.43% (inactive) and 9.67% (inactive).
On to `C/C=C/c1ccc([C@@H]2[C@@H](CO)N(C(=O)c3ccccc3)C23CN(C(C)=O)C3)cc1`, for which the growth activity, negative = inhibition was -2.56% (inactive).
`C[C@@H]1CN([C@@H](C)CO)C(=O)c2cc(-c3cccnc3)cnc2O[C@@H]1CN(C)C(=O)C1CC1`: the growth activity, negative = inhibition is 4.12% (inactive).
Under `COc1ccc(NC(=O)Nc2ccc3c(c2)C(=O)N([C@@H](C)CO)C[C@H](C)[C@H](CN(C)Cc2ccc(C(F)(F)F)cc2)OCCCC[C@H](C)O3)cc1` stands 0.631% (inactive).
Under `CO[C@@H]1CN(C)C(=O)c2cc(NC(=O)C3CCC3)ccc2OC[C@H](C)N(Cc2ccccn2)C[C@H]1C` stands -0.0418% (inactive); under `C/C=C/c1ccc([C@@H]2[C@H](CO)N(C(=O)c3cnccn3)C23CN(C(C)=O)C3)cc1`, 2.93% (inactive).
Under `CCCNC(=O)Nc1ccc2c(c1)OC[C@H](C)N(CCC(F)(F)F)C[C@H](C)[C@@H](OC)CN(C)C2=O` stands -16.2% (inactive).
In the case of `COc1cc(C(=O)NC2CCN(C)CC2)ccc1Nc1ncc2c(n1)N(C1CCC(O)CC1)CCC(=O)N2C` (configuration not stated), the growth activity, negative = inhibition was -0.491% (inactive).
In the case of `COc1ccc2c3c([nH]c2c1)[C@H](CO)N(Cc1nccs1)CC31CCN(C(=O)C2CCC2)CC1`, the growth activity, negative = inhibition is -4.33% (inactive).
Under `COC(=O)C[C@H]1C[C@H]2c3cc(NC(=O)Nc4ccccc4F)ccc3O[C@H]2[C@H](CO)O1` stands 2.15% (inactive); under `N#C[C@H]1[C@@H](c2ccccc2C2=CCCC2)[C@H](CO)N1C(=O)c1cccc(F)c1`, -5.69% (inactive).
Under `Cc1noc(C)c1NC(=O)N(C)C[C@H]1OCCCC[C@@H](C)Oc2ccc(NS(=O)(=O)c3ccc(Cl)cc3)cc2C(=O)N([C@@H](C)CO)C[C@H]1C` stands -9.03% (inactive).
The same measure for `C[C@H]1CN([C@@H](C)CO)C(=O)c2cc(C#CC3CCCCC3)cnc2O[C@@H]1CN(C)C(=O)Cc1ccccn1`: -14% (inactive); for `CCCC(=O)N1CC2(CN(C(=O)NC(C)C)C2)c2c([nH]c3cc(OC)ccc23)[C@@H]1CO`: -10.9% (inactive).
With `CO[C@@H]1CN(C)C(=O)c2ccc(NS(=O)(=O)c3ccc(Cl)cc3)cc2OC[C@@H](C)N(C)C[C@@H]1C`, the growth activity, negative = inhibition was -1.74% (inactive).
On to `CCS(=O)(=O)Nc1ccc2c(c1)C(=O)N(C)[C@@H]1CC[C@@H](CC(=O)NC)O[C@H]1CO2`, for which the growth activity, negative = inhibition is 3.49% (inactive).
The same measure for `Cc1ccccc1S(=O)(=O)N1C[C@@H]2N[C@H](C1)C2c1ccc(-c2cccc(C(=O)N(C)C)c2)cc1` (some centres not stated): 4.24% (inactive); for `C/C=C/c1ccccc1[C@H]1[C@@H](C#N)N(C(C)=O)[C@@H]1CO`: -2.31% (inactive).
Take `CCCNC(=O)N1C[C@H](C)[C@@H](OC)CN(C)C(=O)c2ccc(NS(=O)(=O)CC(F)(F)F)cc2OC[C@@H]1C`: the growth activity, negative = inhibition was -2.19% (inactive).
With `N#C[C@@H]1[C@H](c2ccc(-c3cccnc3)cc2)[C@H](CO)N1C(=O)C1CC1`, the growth activity, negative = inhibition was -3.1% (inactive).
`CCCC#Cc1ccc([C@@H]2[C@@H](C#N)N(C(=O)C3CC3)[C@H]2CO)cc1`: the growth activity, negative = inhibition is -16.8% (inactive).
The same measure for `CCCNC(=O)N(C)C[C@H]1Oc2ncc(-c3cccc(C#N)c3)cc2C(=O)N([C@@H](C)CO)C[C@@H]1C`: 2.18% (inactive); for `C/C=C/c1ccc([C@H]2[C@H](CO)N(C(=O)CN(C)C)C23CN(C(=O)C2CC2)C3)cc1`: -0.638% (inactive).
As for `COc1ccc2c3c(n(C)c2c1)[C@H](CO)N(S(=O)(=O)c1ccc(C)cc1)CC31CCN(C(=O)c2ccccn2)CC1`, the growth activity, negative = inhibition was 3.65% (inactive).
As to `O=C(Cc1cccnc1)N1CC(=O)N2[C@@H](CO)[C@@H](c3ccc(C#CC4CCCC4)cc3)[C@@H]2C1`, the growth activity, negative = inhibition was -15.5% (inactive).
With `COCc1cn(CC[C@H]2CC[C@H](NC(=O)Cc3cccnc3)[C@H](CO)O2)nn1`, the growth activity, negative = inhibition was 1.58% (inactive).
Under `C[C@H](O)C#Cc1cnc2c(c1)C(=O)N([C@H](C)CO)C[C@@H](C)[C@@H](CN(C)C(=O)Nc1ccc(C(F)(F)F)cc1)O2` stands 4.02% (inactive); under `O=C(C1CCOCC1)N1CC2(C1)[C@H](c1ccccc1)[C@H](CO)N2Cc1ccc(Cl)cc1`, -1.43% (inactive); under `COc1ccc(S(=O)(=O)N(C)C[C@@H]2OCCCC[C@H](C)Oc3ccc(NC(=O)Nc4ccccc4)cc3C(=O)N([C@H](C)CO)C[C@H]2C)cc1`, -1.33% (inactive).
Take `COC(=O)[C@@H]1[C@@H](CO)[C@@H]2Cn3c(ccc(-c4ccc(OC)cc4)c3=O)[C@@H]2N1S(C)(=O)=O`: the growth activity, negative = inhibition is -4.77% (inactive).
